# In the supplement of paper PMC6555819:
# How the values were obtained:
# Test in all cases: PBM binding z-score (relative to random genomic background probes); higher = stronger binding; sequences stand for … in GC…GCGATTGACAGCGTAGAATGAAGG
# [1] = tested on: FXR:RXRa (NR concentration 270 nM, RXRa partner concentration 90 nM)
# Outline: (§1)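 Binding z-scores were set against random background probes. The data came from custom Agilent 4×180K protein-binding microarrays carrying double-stranded probes with 34-nt variable regions, incubated 1 h with ligand-free nuclear receptor dimers. Partner-specific antibodies detected binding, and scanned fluorescence was regression-normalized.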
# [2] = tested on: LXRa:RXRa (NR concentration 270 nM, RXRa partner concentration 90 nM)
# Outline: as §1
# [3] = tested on: LXRa homodimer (NR concentration 270 nM)
# Outline: as §1
# [4] = tested on: LXRb:RXRa (NR concentration 270 nM, RXRa partner concentration 90 nM)
# Outline: as §1
# [5] = tested on: LXRb homodimer (NR concentration 270 nM)
# Outline: as §1
# [6] = tested on: PPARa:RXRa (NR concentration 270 nM, RXRa partner concentration 90 nM)
# Outline: as §1
# [7] = tested on: PPARg:RXRa (NR concentration 180 nM, RXRa partner concentration 90 nM)
# Outline: as §1
# [8] = tested on: PPARg:RXRa 270nM:90nM, anti-RXR (NR concentration 270 nM, RXRa partner concentration 90 nM)
# Outline: as §1
# [9] = tested on: PPARg:RXRa 30nM:10nM, anti-RXR (NR concentration 30 nM, RXRa partner concentration 10 nM)
# Outline: as §1
# [10] = tested on: PPARg:RXRa 90nM:30nM, anti-RXR (NR concentration 90 nM, RXRa partner concentration 30 nM)
# Outline: as §1
Sequence,PBM binding z-score [1],PBM binding z-score [2],PBM binding z-score [3],PBM binding z-score [4],PBM binding z-score [5],PBM binding z-score [6],PBM binding z-score [7],PBM binding z-score [8],PBM binding z-score [9],PBM binding z-score [10]
GCGCCTGGGGCAAAGCAGGTTACCATAAGGTTGG,0.19,-0.148,-0.679,-0.341,-1.26,0.474,0.0826,-0.405,-0.693,-0.771
ATATGTAGGTTAAGGGTCATTCGGGTTGGTTCGC,5.36,4.83,3.47,4.62,1.81,6.53,12.2,10.3,11.7,12.2
TCTATTAGTTGAAGGGCAACTGACGAGTCCGTTT,0.705,0.726,0.328,0.815,0.416,1.09,0.086,2.28,3.74,3.07
ATTCAAAGTTCATCTAGGTAACGTAAGATATGCT,6.71,6.24,6.17,3.99,2.84,4.52,4.18,4.51,1.84,3.39
CCAGACAGGTGAAAGGTAATTCAGTCTGGTACGC,0.605,0.764,-0.068,0.645,-0.433,3.29,5.24,5.83,4.2,5.95
TTACCAAGCTGAGCTGAGGTCGTTGATCCAACTC,0.0307,-0.149,-0.687,-0.148,-1.09,0.413,-0.752,-0.18,-0.479,-0.597
GCAGACAGGTGAAACGCAGTTAACTCAGGGTGGC,-0.413,-0.168,-0.315,-0.381,-1.38,0.714,0.486,-0.149,-0.977,-0.452
TCCCGGAGGACACGAAGGTCAGAGCTTTCCAGAG,1.21,1.09,0.214,0.838,-1.26,1.81,0.359,1.33,1.5,1.41
AGAATGAGGTTATGATCAGGGAAACAGAATACAT,1.66,1.52,-0.0293,1.41,-0.275,2.83,1.86,1.65,1.17,1.03
GGAACGAGGGCAAAGTTGACAGCATCTGTCGACG,2.02,1.27,-0.425,1.25,-0.409,4.78,8.22,7.66,7.72,8.34
CCGACTGGGGCAGAAAGGTCACCATACCATCCGG,3.52,3.99,1.97,3.56,-0.936,4.65,4.35,5.18,3.05,4.59
TGAATGAGGTTAAAGATCAGGCAACGTGGCGTCG,2.94,2.82,-0.471,1.4,0.134,4.85,5.51,6.49,5.01,6.3
CGCCCAAGGTCAAGGTCAGTGAAAGAGACTCGAA,7.66,5.71,1.02,4.47,1.05,5.96,6.1,5.9,2.41,4.9
ATCTCTAGGTAACAAGTTCAGTTAAAGAGAGGAC,0.755,0.963,0.655,0.642,0.936,1.62,1.48,2.05,0.996,1.57
TCTTGTAGATCAACAGGTTAAGAAAGCTGGCCAA,0.41,0.634,-0.164,0.757,-0.124,1.33,0.000535,1.83,2.88,2.37
CCAGACAGGTGAGAAGGTAACTCGGCCTCGATTA,-0.0113,0.14,-0.0117,-0.138,-0.518,0.585,0.364,0.533,-0.307,0.171
ACTAGTTGGTTAGCTGAGGTCACACACAATTCGG,2.92,3.56,3.63,3.49,0.944,3.95,1.63,2.35,0.884,1.41
CCTAGTTGGTCAGGAGGTAACACACCGGATATGA,0.273,0.0725,0.325,0.204,-0.0466,0.433,0.902,1.08,0.0146,0.419
ACTATTACTTGACTTAGGGCAACCGATACGACGC,0.391,0.445,1.02,0.691,1.56,0.231,1.19,0.283,0.727,0.716
